Among the data in PubChem BioAssay AID620 (Sanford-Burnham Center for Chemical Genomics, 2007) are cytotoxicity values, retold here.

In all, about 87,000 compounds went through this assay and about 360 (0.41%) were called active. This excerpt belongs to a sample that is enriched for actives. Values without a mark were called inactive. Cut-off read from the data, not from the text of the source: active = cytotoxicity above about 50%; inactive = the rest.

The assay in a line: cytotoxicity in HT1080 fibrosarcoma cells, cell-based, fluorescence readout (AID 620).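 Note: cells exposed to compound overnight then 4 h with Alamar Blue; 0% = vehicle DMSO and 100% = killing control.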 The conditions noted are these: HT1080 viability, at 10 µM, active compounds read high.
Consider `O=C(O)CNc1nc(-c2ccccc2)nc2ccccc12`, for which the cytotoxicity is -10.9%.

For `OCCN1CCN(CCCN2c3ccccc3Sc3ccc(Cl)cc32)CC1`, the cytotoxicity was 22.8%.

In the case of `COc1ccccc1NC1=NC(C)(C)N=C(N)N1`, the cytotoxicity is -26.5%.

Turning to `COc1cccc(Oc2nnnn2-c2ccccc2)c1`, the cytotoxicity was -0.2%.

Turning to `CCCCN(CCCC)S(=O)(=O)c1ccc(OC)c2ncccc12`, the cytotoxicity is 32.7%.

For the molecule `O=C(CCn1cccc1)Nc1ccccc1F`, the cytotoxicity was -5.1%.

On to `CCOC(=O)c1[nH]c(C)c(C(=O)Nc2ccc(C)c(Cl)c2)c1C`, for which the cytotoxicity was 22.7%.

`CN1CCN(CCCN2c3ccccc3Sc3ccc(C(F)(F)F)cc32)CC1`: the cytotoxicity was 7.7%.

Take `COc1ccc(OC)c(Nc2nc(N)nc(-c3cc4ccccc4o3)n2)c1`: the cytotoxicity is 4.8%.

Consider `C=C(C)COc1ccc(-c2n[nH]c(C)c2-c2ccc(OC)cc2)c(O)c1`, for which the cytotoxicity was -14.1%.

`CCSc1nnc(NC(=O)c2ccc3c(c2)OCO3)s1`: the cytotoxicity is 55.2% (active).

As for `Cc1cc(C)n2cc(CSc3nc4cc(Cl)ccc4o3)nc2n1`, the cytotoxicity was 1%.

Take `COC1=C(OC)c2ccccc2C(C(=O)O)N/C1=C(/C)Nc1ccncc1` (configuration not stated): the cytotoxicity was -1%.

Take `Cc1ccc(S(=O)(=O)NCc2cccnc2)s1`: the cytotoxicity is -11.9%.

As for `CCOC(=O)c1[nH]c(C)c(C(=O)Nc2ccc(Cl)cc2)c1C`, the cytotoxicity was 0.6%.

For `O=C(NCc1ccc2c(c1)OCO2)c1ccc(CN2CCOCC2)cc1`, the cytotoxicity is -0.5%.

For `COC(=O)c1ccc(Oc2cc(C)nc(SC)n2)cc1`, the cytotoxicity is 48.5%.

For `Cc1ccc(C2NC(=O)c3ccccc3N2)s1` (configuration not stated), the cytotoxicity is 57.7% (active).

Consider `COc1ccc(NC(=O)c2oc3ccccc3c2NC(=O)COc2ccccc2OC)c(OC)c1`, for which the cytotoxicity was -4.5%.

Consider `Cc1ccc(NC2=C/C(=N\S(=O)(=O)c3cccs3)c3ccccc3C2=O)c(C)c1`, for which the cytotoxicity was 61.6% (active).

`O=C1NC(c2cccs2)Nc2ccccc21` (configuration not stated): the cytotoxicity was 10.2%.

Turning to `CCOC(=O)c1cnc(SCc2ccc(C)cc2)nc1N`, the cytotoxicity was 5.8%.

Take `COC(=O)[C@H](C)NC(=O)Nc1ccc(S(N)(=O)=O)cc1`: the cytotoxicity was -17.4%.

Consider `CC(=O)Nc1ccc(-c2cc(NC(C)=O)n(-c3ccccc3)n2)cc1`, for which the cytotoxicity was -2.5%.

`COc1ccc(-c2cn3cc(C)ccc3n2)cc1OC`: the cytotoxicity was 23%.

For the molecule `O=C(CN1C(=O)NC(Cc2ccccc2)C1=O)Nc1ccccc1` (configuration not stated), the cytotoxicity is -3.1%.

`CCOc1cc(S(=O)(=O)N2CC=C(c3ccc(F)cc3)CC2)c(OCC)cc1-n1cnnn1`: the cytotoxicity is 52.5% (active).

`COc1cccc(C2N(c3ccccn3)C(=O)C3CCCN32)c1OC` (configuration not stated): the cytotoxicity was -9.8%.

With `NC(=O)Nc1ccc(Oc2c(F)c(F)c(F)c(F)c2F)cc1`, the cytotoxicity is 6%.

Turning to `CC(C)(C)c1cc(NCCCn2ccnc2)n2ncc(-c3ccc(Cl)cc3)c2n1`, the cytotoxicity is -4.9%.

With `COC(=O)c1ccc(Oc2cc(C)nc(-n3nc(C)cc3C)n2)cc1`, the cytotoxicity is 68.3% (active).

For the molecule `O=C(CN1CCc2ccccc2C1)Nc1ccccc1N1CCCCCC1`, the cytotoxicity was -18.8%.

Take `Cc1ccc(OCc2nn3c(-c4n[nH]c5c4CCC5)nnc3s2)cc1`: the cytotoxicity was 3.7%.

Consider `CCOc1c(OC)cccc1C1CC(=O)Nc2cc(OC)c(OC)cc21` (configuration not stated), for which the cytotoxicity was -2.2%.

For the molecule `CCOc1ccccc1NC(=O)CN(c1ccc(C)cc1)S(=O)(=O)c1c(C)noc1C`, the cytotoxicity was -3.3%.

Turning to `CC(=O)N1[C@H](Cc2ccccc2)C=C[C@]1(C)C(=O)NCc1ccc(C)o1`, the cytotoxicity was -2.9%.

For `CCN(CC)C(=O)CN(C#N)c1nc(OC)nc(N(C)C)n1`, the cytotoxicity is 5.3%.

Consider `CCOC(=O)N1CCN(C(=O)CSc2nc3ccccc3c(=O)n2-c2ccccc2)CC1`, for which the cytotoxicity was 5.2%.

For the molecule `COc1ccc(-c2cc(-c3cccs3)c(C#N)c(SCC(=O)NCc3ccco3)n2)cc1`, the cytotoxicity is 55.1% (active).

Take `COc1ccc(NC(=O)/C(Cl)=C(/Cl)S(=O)Cc2ccc(C)cc2)cn1` (configuration not stated): the cytotoxicity is 92.3% (active).

On to `Cc1ccc(C)c(CN2C(=O)C3(OCCCO3)c3ccccc32)c1`, for which the cytotoxicity was -5.2%.

For `COc1cccc(/C(O)=C2\C(=O)C(=O)N(c3ccccn3)C2c2cccc(OC)c2OC)c1` (configuration not stated), the cytotoxicity is 21.5%.

In the case of `Brc1ccc(C2=Nn3c(nnc3-c3n[nH]c4c3CCC4)SC2)cc1`, the cytotoxicity is 56.3% (active).

Turning to `O=c1c2ccccc2nnn1CSc1nc2ccccc2c(=O)n1Cc1ccco1`, the cytotoxicity is -4.3%.

In the case of `CCOC(=O)C1=C(C)NC2=C(C(=O)CC(c3cccs3)C2)C1c1cccs1` (configuration not stated), the cytotoxicity was 5.7%.

Consider `Cc1cc(C)cc(C(=O)N2CC(=O)Nc3ccccc32)c1`, for which the cytotoxicity is 63.6% (active).

As for `CC(=O)Nc1ccccc1-c1nn[nH]n1`, the cytotoxicity was -11.5%.

`O=S(=O)(c1ccccc1)N1CCN(S(=O)(=O)c2ccccc2)C1`: the cytotoxicity is -4.1%.

`COc1ccc(CC2C(=O)OC(C)(C)OC2=O)cc1`: the cytotoxicity is -9.2%.

On to `COc1ccc(OC)c(C2=Nn3c(nnc3-c3ccncc3)SC2)c1`, for which the cytotoxicity was 2.2%.

For the molecule `Cc1ccccc1-n1c(SCC(=O)N2CCOCC2)nc(O)cc1=O`, the cytotoxicity is 3.4%.

`CCOC(=O)c1[nH]c(C)c(C(=O)OCC)c1C`: the cytotoxicity was 2.3%.

`Cc1cc(=O)[nH]c(-n2nc(C)cc2C)n1`: the cytotoxicity is -0.8%.

On to `Cc1n[nH]c(C)c1S(=O)(=O)N1CCCC(C(=O)NCc2cccs2)C1` (configuration not stated), for which the cytotoxicity was 2.8%.

In the case of `CC(=O)OC(Cn1ccnc1)c1ccccc1` (configuration not stated), the cytotoxicity is 7.8%.

Consider `Cc1cc(C)n(-c2nnc(C)n2/N=C/c2cc(Br)ccc2OCc2ccccc2)n1`, for which the cytotoxicity was 5.9%.

`CC1=CC(C)(C)Nc2ccc(OC(=O)c3cccnc3)cc21`: the cytotoxicity is 14.7%.

In the case of `CCCN(C(=O)Cn1ncc2c(=O)oc3ccccc3c21)c1cccc(C)c1`, the cytotoxicity is -2.3%.

Regarding `CSc1nccc(-c2nn(-c3ccc(C)cc3)ccc2=O)n1`, the cytotoxicity is 56.4% (active).

With `C=CCn1cc(C(=O)OC)c(=O)c2cc(S(=O)(=O)N3CCC(C)CC3)ccc21`, the cytotoxicity was 6.1%.

For `CC(C)Cn1c(=O)c2c(c3ccccc31)OC(C)C(=O)N2` (configuration not stated), the cytotoxicity was -0.6%.

As for `Cc1ccsc1C(=O)N1CC(=O)Nc2ccccc21`, the cytotoxicity was -1.3%.

As for `O=C(NC1CCCCCC1)C1CCN(C(=O)Cc2ccccc2)CC1`, the cytotoxicity was 3.1%.

On to `O=C(CN(C(=O)Cn1nnc(-c2cccs2)n1)c1ccc2c(c1)OCCO2)NCC1CCCO1` (configuration not stated), for which the cytotoxicity was -1.3%.

Regarding `Cc1c(C(=O)Nc2nnc(C(F)(F)F)s2)oc2ccccc12`, the cytotoxicity is 82.5% (active).

Turning to `Cn1c(=O)c2c(nc(SCCN3CCOCC3)n2Cc2ccc(Cl)cc2)n(C)c1=O`, the cytotoxicity is -7%.

With `O=C(NCCN1CCN(c2ccccc2F)CC1)C1CC(=O)N(C2CCCC2)C1` (configuration not stated), the cytotoxicity is 7%.

As for `CCc1ccc(C2=CC(c3cc(Br)ccc3F)n3ncnc3N2)cc1` (configuration not stated), the cytotoxicity is 44.7%.

`CCSc1nnc(NC(=O)c2cccc(OCc3c(C)noc3C)c2)s1`: the cytotoxicity is -11.1%.

As for `Cc1sc2ncnc(NCC3CCCO3)c2c1C` (configuration not stated), the cytotoxicity was -6.6%.

For the molecule `COc1ccccc1-c1nnc2n1N=C(c1ccc(O)c(O)c1)CS2`, the cytotoxicity was 48%.

Take `Cc1ccc(-c2csc3ncn(/N=C/N(C)C)c(=O)c23)o1`: the cytotoxicity was 1.3%.

In the case of `N#CC1=C(N)Oc2cc3ccccc3cc2C1c1cccs1` (configuration not stated), the cytotoxicity was -2.7%.

With `O=C(C1CC1)N1CCN=C1SCc1ccccc1Cl`, the cytotoxicity is -3.4%.

Take `O=C(CSc1ncn(-c2ccccc2)n1)c1cccs1`: the cytotoxicity is -3.1%.

`O=C(CCl)Nc1cc(-c2ccccc2)nn1-c1ccccc1`: the cytotoxicity was 54.1% (active).

On to `O=C1CC(c2ccccc2)CC(O)=C1C=NCCCO` (configuration not stated), for which the cytotoxicity is 4.4%.

With `O=C(CCCN1C(=O)c2ccccc2C1=O)Nc1ccc(S(=O)(=O)N2CCOCC2)cc1`, the cytotoxicity is 14.1%.

`COc1cccc(N2CCN(c3ncnc4c3[nH]c3ccc(F)cc34)CC2C)c1` (configuration not stated): the cytotoxicity was 54.2% (active).

With `O=C(N1CCOCC1)C12CC3CC(C1)CC(C(=O)N1CCOCC1)(C3)C2`, the cytotoxicity is -17.8%.

As for `Cc1nnc(SCC(=O)c2cc(C)n(-c3ccc4c(c3)OCO4)c2C)s1`, the cytotoxicity is 61.4% (active).

For the molecule `COc1ccccc1N1CCN(C(=O)c2ccc(Cl)c(S(=O)(=O)NCc3ccco3)c2)CC1`, the cytotoxicity is 56.3% (active).

In the case of `Cc1ccc2c(c1)[C@@H]1CN(C)CC[C@@H]1N2S(=O)(=O)c1ccc(F)cc1`, the cytotoxicity was 3.2%.

With `Nc1nonc1C(=O)NCCNCc1cc(Br)ccc1OCc1ccccc1F`, the cytotoxicity is 99.7% (active).

Regarding `O=C(NCCc1c[nH]c2ccccc12)c1cnc2sccn2c1=O`, the cytotoxicity is -1.9%.

Turning to `Cc1ccc(-n2c(C)nc3c(cnn3-c3ccc(F)cc3)c2=O)cc1`, the cytotoxicity was -1.6%.

For `Cc1noc(C)c1COc1ccc(C(=O)OCC(=O)N2CC(=O)Nc3ccccc32)cc1`, the cytotoxicity was -12.1%.

Take `CCOc1cccc(N2C(=O)CC(N3CCC(C(N)=O)(N4CCCCC4)CC3)C2=O)c1` (configuration not stated): the cytotoxicity is -6.9%.

On to `Cc1ccc(S(=O)(=O)N2C(=S)SCC2(C)C)cc1`, for which the cytotoxicity is 14.3%.

For `CCCNC(=O)C1CCN(c2ccc(S(=O)(=O)N3CCOCC3)cc2Cl)CC1`, the cytotoxicity is -9.5%.

Regarding `Cn1c(=O)[nH]c2sc3c(c2c1=O)CC(C)(C)OC3`, the cytotoxicity is 27.1%.

Turning to `CCOc1ccc(NC2=NC(C(=O)NCc3ccccc3)CC(=O)N2)cc1` (configuration not stated), the cytotoxicity was 7.4%.
